# Data as given in PubChem BioAssay (NCATS).
# Values without a mark were called inactive. Records with an inconclusive call do not appear. Where a call stands in place of a potency, no number is given. The source made the active and inactive calls. Unless noted, calls come from the whole dose curve; as a rule, active = well fitted curve in the direction sought with a large enough effect; inconclusive = small, poorly fitted or top-dose-only effect, or another doubt; inactive = no such curve, though single readings can be large; an effect the other way counts as inactive or inconclusive.
# Key:
# [1] = Cell Viability - N2a (AID 540); settings: N2a mouse neuroblastoma cell viability; at 92.2 µM (top of the series);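 note: cells exposed to compound for 40 h at 37 °C; nearly all actives have a fitted effect of over 45% in size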
# In short: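 Luminescent ATP signal (CellTiter-Glo, 20 min at room temperature) served as the viability read-out after N2a cells were treated with compounds for 40 hours at 37 °C. Concentration-response data were fitted to the Hill equation for AC50.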
# [2] = Cell Viability - H-4-II-E (AID 543); note: nearly all actives have a fitted effect of over 35% in size
# In short: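 Luminescent ATP signal (CellTiter-Glo) served as the viability read-out, with cytotoxicity seen as a concentration-dependent ATP drop. Cells were treated for 40 hours in complete medium. AC50 values derive from Hill-equation modelling.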
# [3] = Cell Viability - LYMP1-002 - Assay at 16 hr (AID 948); note: potency is the fitted concentration of half-maximal effect
# In short: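 Acute cytotoxicity is scored as a concentration-dependent fall in intracellular ATP in a human lymphoblastoid line (LYMP1-002) after 16 hr compound exposure at 37 C, measured by luciferase luminescence.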
# [4] = MultiTox-Fluor Cytotoxicity Assay - LYMP1-002 - Dead Cells (AID 960); note: nearly all actives have a fitted effect of over 60% in size; note: potency is the fitted concentration of half-maximal effect
# In short: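 LYMP1-002 cells 2500/well; 5 hr 37 C pre-incubation; compound 16 hr 37 C; MultiTox-Fluor reagent 60 min RT; dead-cell fluor Ex/Em 485/520. Norm. to DMSO (0%) vs 15 uM tetraoctylammonium bromide (100%); Hill AC50.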
# [5] = MultiTox-Fluor Cytotoxicity Assay - LYMP1-003 - Live Cells (AID 962);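 note: cells exposed to compound for 16 hours at 37 °C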; note: potency is the fitted concentration of half-maximal effect
# In short: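 qHTS, 1536-well; 2500 cells/well LYMP1-003; 5 hr 37 C settle; cpd 16 hr 37 C; MultiTox-Fluor reagent 60 min RT; live-cell protease fluor. 405/510; Hill-fit AC50; tetraoctylammonium bromide pos. ctrl.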
# [6] = Cell Viability - LYMP1-003 - Assay at 24 hr (AID 963); note: potency is the fitted concentration of half-maximal effect
# In short: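 Cells seeded at 2500/well, 5 hr at 37 C; compounds added; 24 hr at 37 C; CellTiter-Glo added, 30 min room temperature; luminescence read. Decrease in ATP taken as cytotoxicity, AC50 from Hill modelling.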
# [7] = Cell Viability - LYMP2-009 (AID 968); note: nearly all actives have a fitted effect of over 55% in size; note: potency is the fitted concentration of half-maximal effect
# [8] = Cell Viability - LYMP2-023 (AID 975);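 note: cells exposed to compound for 24 hours at 37 °C; nearly all actives have a fitted effect of over 55% in size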; note: potency is the fitted concentration of half-maximal effect;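 for activity change, negative = cytotoxicity: cellular ATP measured by luciferase luminescence as viability proxy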
# In short: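 2500 cells/well, 5 hr 37 C; cpd 24 hr 37 C; CellTiter-Glo, 30 min RT; luminescence. qHTS conc-response, Hill fit -> AC50. Pos ctrl tetraoctylammonium bromide.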
# [9] = Cell Viability - LYMP2-006 (AID 978);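 note: cells exposed to compound for 24 hours; nearly all actives have a fitted effect of over 60% in size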; note: potency is the fitted concentration of half-maximal effect
# In short: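 Concentration-dependent loss of intracellular ATP in a human lymphoblastoid line after 24 hr treatment at 37 C was measured by CellTiter-Glo luminescence, with AC50 values obtained from standard Hill-equation modelling.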
# [10] = Cell Viability - LYMP2-012 (AID 982);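 note: cellular ATP by luciferase luminescence where a drop means cytotoxicity; cells exposed to compound for one day before reading; nearly all actives have a fitted effect of over 55% in size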; note: potency is the fitted concentration of half-maximal effect
# [11] = Cell Viability - LYMP2-018 (AID 985);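 note: compound exposure lasted 24 hr at 37 °C; nearly all actives have a fitted effect of over 50% in size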; note: potency is the fitted concentration of half-maximal effect
# In short: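 Luminescent ATP signal (CellTiter-Glo, read after 30 min at room temperature) reports viable cells after 24 hr compound treatment at 37 C. Concentration-response data were fitted to the standard Hill equation for AC50.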
# [12] = Cell Viability - LYMP2-020 (AID 986); note: nearly all actives have a fitted effect of over 55% in size; note: potency is the fitted concentration of half-maximal effect
# In short: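 Luminescent ATP signal (CellTiter-Glo, 30 min at room temperature) is the read-out after 24 h compound treatment of lymphoblastoid cells at 37 C. AC50 values come from Hill-equation fits across concentrations.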
# [13] = Cell Viability - LYMP2-026 (AID 989); note: nearly all actives have a fitted effect of over 50% in size; note: potency is the fitted concentration of half-maximal effect
# In short: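 Luminescent ATP signal (CellTiter-Glo, 30 min room temperature) measures viable lymphoblastoid cells after 24 hr compound treatment at 37 C. Decreased ATP reflects acute toxicity; AC50 values come from Hill-equation modeling.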
# [14] = Cell Viability - LYMP1-002 - Assay at 40 hr (AID 994); note: nearly all actives have a fitted effect of over 60% in size; note: potency is the fitted concentration of half-maximal effect
# In short: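 Luminescent ATP signal served as the viability readout, with decreases taken as toxicity. Cells were treated with compounds across a concentration range for 40 hours at 37 C, and AC50 values came from standard Hill modeling.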
# [15] = test system: HIV-1 nucleocapsid protein NCp7 (binding to TG oligonucleotide); test: HIV Nucleocapsid (AID 346; call rule not given here;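 note: potency is the fitted concentration of half-maximal effect; potency is for inhibitors that block NC binding and lower polarization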); settings: HIV-1 NC / fluorescein-TGTGTGTG probe, fluorescence polarization
# In short: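 NCp7 100 nM + fluorescein TG4xF 10 nM; Hepes pH 7.5/250mM NaCl/1uM ZnCl2/0.004% PEG 20000; 1 hr RT; FP, 45 s exposure; oligo-only wells as negative control.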
# C2A = test: qHTS profiling for inhibitors of Plasmodium falciparum proliferation (AID 504749); note: nearly all actives have a fitted effect of over 60% in size; note: potency is the fitted concentration of half-maximal effect; settings: P. falciparum in erythrocytes, SYBR Green DNA, 72 h; series mostly up to 28.7 µM
# In short: (§1)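 Parasite proliferation within erythrocytes, 72 h exposure. Endpoint: SYBR Green I fluorescence after overnight lysis at room temperature. Controls: 0.29 uM artemisinin, DMSO.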
# CP211 = test: as above; settings: P. falciparum in erythrocytes, SYBR Green DNA, 72 h; series mostly up to 28.7 µM
# In short: as §1
# CP237 = test: as above; settings: P. falciparum in erythrocytes, SYBR Green DNA, 72 h; series mostly up to 28.7 µM
# In short: as §1
# CP247 = test: as above; settings: P. falciparum in erythrocytes, SYBR Green DNA, 72 h; series mostly up to 28.7 µM
# In short: as §1
# JCK = test: as above; settings: P. falciparum in erythrocytes, SYBR Green DNA, 72 h; series mostly up to 28.7 µM
# In short: as §1
smiles,measurement,setting,value
ClC(Cl)=C(c1ccc(Cl)cc1)c1ccc(Cl)cc1,"activity change, negative = cytotoxicity",[1],-14.6%
same,Potency,[2],inactive
same,Potency,[3],inactive
same,Potency,[4],inactive
same,Potency,[5],inactive
same,Potency,[6],inactive
same,Potency,[7],inactive
same,Potency,[8],inactive
same,Potency,[9],inactive
same,Potency,[10],inactive
same,Potency,[11],inactive
same,Potency,[12],inactive
same,Potency,[13],inactive
same,Potency,[14],inactive
CN1CC[C@@]2(CCCN(C(=O)c3ccco3)C2)C1,Potency,[15],> 20 µM
COP(=S)(OC)Oc1ccc([N+](=O)[O-])cc1,"activity change, negative = cytotoxicity",[1],-21.2%
same,Potency,[2],inactive
same,Potency,[3],inactive
same,Potency,[4],inactive
same,Potency,[5],inactive
same,Potency,[6],inactive
same,Potency,[7],inactive
same,Potency,[8],inactive
same,Potency,[9],inactive
same,Potency,[10],inactive
same,Potency,[11],inactive
same,Potency,[12],inactive
same,Potency,[13],inactive
same,Potency,[14],inactive
c1ccc(N2CCC3(CCNCC3)CC2)nc1,Potency,[15],> 20 µM
c1ccc(N2CCC3(CCNCC3)CC2)cc1,Potency,[15],> 20 µM
ClC1=C(Cl)C2(Cl)C3C(Cl)C=CC3C1(Cl)C2(Cl)Cl (stereo unspecified),Potency,[2],inactive
same,Potency,[7],inactive
same,Potency,[8],inactive
same,Potency,[10],inactive
same,Potency,[13],inactive
same,Potency,[14],inactive
N#Cc1ccc(CN2CCC3(CC2)CCN(C(=O)Oc2ccccc2)CC3)cc1,Potency,[15],> 20 µM
CCc1cccc(CC)c1N(COC)C(=O)CCl,"activity change, negative = cytotoxicity",[1],-5.69%
same,Potency,[3],inactive
same,Potency,[4],inactive
same,Potency,[5],inactive
same,Potency,[6],inactive
same,Potency,[7],50.1 µM (active)
same,Potency,[11],39.8 µM (active)
same,Potency,[12],50.1 µM (active)
CC(C)NC(=O)N1CCC2(CCNCC2)CC1,Potency,[15],> 20 µM
ClC1=C(Cl)C2(Cl)C3C4CC(C5OC45)C3C1(Cl)C2(Cl)Cl (stereo unspecified),Potency,[2],inactive
same,Potency,[3],12.6 µM (active)
same,Potency,[4],20 µM (active)
same,Potency,[5],12.6 µM (active)
same,Potency,[6],25.1 µM (active)
same,Potency,[8],39.8 µM (active)
same,Potency,[9],31.6 µM (active)
same,Potency,[10],39.8 µM (active)
same,Potency,[11],39.8 µM (active)
same,Potency,[12],31.6 µM (active)
same,Potency,[13],39.8 µM (active)
same,Potency,[14],12.6 µM (active)
same,Potency,C2A,inactive
same,Potency,CP211,inactive
same,Potency,CP237,inactive
same,Potency,CP247,inactive
same,Potency,JCK,inactive
C/C=C/c1ccc2c(c1)OCO2,"activity change, negative = cytotoxicity",[1],-2.31%
same,Potency,[2],inactive
same,Potency,[3],inactive
same,Potency,[4],inactive
same,Potency,[5],inactive
same,Potency,[6],inactive
same,Potency,[7],inactive
same,Potency,[8],inactive
same,Potency,[9],inactive
same,Potency,[10],inactive
same,Potency,[11],inactive
same,Potency,[12],inactive
same,Potency,[13],inactive
same,Potency,[14],inactive
CCN(CC)C(=O)N[C@@H]1C[C@@H]2c3cccc4[nH]cc(c34)C[C@H]2N(C)C1,Potency,CP211,3.38 µM (active)
same,Potency,CP247,inactive
CNC(=O)O/N=C/C(C)(C)SC,"activity change, negative = cytotoxicity",[1],-2.66%
same,Potency,[2],inactive
same,Potency,[3],inactive
same,Potency,[4],inactive
same,Potency,[5],inactive
same,Potency,[6],inactive
same,Potency,[8],inactive
same,Potency,[9],inactive
same,Potency,[10],inactive
same,Potency,[11],inactive
same,Potency,[13],inactive
same,Potency,[14],inactive
CC(C)c1c(CN(C)[C@@H](C)Cc2ccccc2)n(C)n(-c2ccccc2)c1=O,Potency,C2A,inactive
same,Potency,CP211,inactive
same,Potency,CP237,inactive
same,Potency,CP247,inactive
same,Potency,JCK,inactive
CN(C)C(=O)Oc1cc(OC(=O)N(C)C)cc([C@@H](O)CNC(C)(C)C)c1,Potency,C2A,inactive
same,Potency,CP211,inactive
same,Potency,CP237,inactive
same,Potency,CP247,inactive
same,Potency,JCK,inactive
C[N+]1(C)[C@@H]2CC[C@H]1CC(OC(=O)[C@@H](CO)c1ccccc1)C2 (stereo partly specified),Potency,C2A,inactive
same,Potency,CP211,inactive
same,Potency,CP237,inactive
same,Potency,CP247,inactive
same,Potency,JCK,inactive
CC[C@@]1(c2ccc(N)cc2)CCC(=O)NC1=O,Potency,C2A,inactive
same,Potency,CP211,inactive
same,Potency,CP237,inactive
same,Potency,CP247,inactive
same,Potency,JCK,inactive
C[C@@]12CCC(=O)C=C1C=C[C@H]1[C@H]3CC[C@](O)(CCC(=O)O)[C@]3(C)CC[C@@H]12,Potency,C2A,inactive
same,Potency,CP211,inactive
same,Potency,CP237,inactive
same,Potency,CP247,inactive
same,Potency,JCK,inactive
C[C@H](N)[C@@H](O)c1ccccc1,Potency,C2A,inactive
same,Potency,CP211,inactive
same,Potency,CP237,inactive
same,Potency,CP247,inactive
same,Potency,JCK,inactive
C[N+]1([O-])[C@@H]2CC(OC(=O)[C@@H](CO)c3ccccc3)C[C@@H]1[C@H]1O[C@H]12 (stereo partly specified),Potency,C2A,inactive
same,Potency,CP211,inactive
same,Potency,CP237,inactive
same,Potency,CP247,inactive
same,Potency,JCK,inactive
CC1=C2[C@@H]3OC(=O)[C@@H](C)[C@@H]3CC[C@]2(C)C=CC1=O,Potency,C2A,inactive
same,Potency,CP211,inactive
same,Potency,CP237,inactive
same,Potency,JCK,inactive
